Where “and” joins values, the source holds several entries; their conditions need not be identical. Identical values can stand only once. Values without a mark were called inactive. Records with an inconclusive call do not appear. A call without a number means that no potency is given here. Calls of active or inactive are those of the source. Calls come from the whole dose curve; as a rule, active = well fitted curve in the direction sought with a large enough effect in the repeat runs; inconclusive = weak or mixed curves; inactive = no such curve, though single readings can be large; an effect the other way counts as inactive or inconclusive.
Assays:
[1] = qHTS RealTime-Glo MT Cell Viability Assay in HepG2 cells - 40 hour (AID 1224870); note: nearly all actives have a fitted effect of over 50% in size
How it was run: (§1)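 HepG2 cells mixed with RealTime-Glo MT reagents (NanoLuc plus cell-permeant prosubstrate) were seeded at 600 cells/well, incubated 5 h at 37 C/5% CO2, then pinned with compounds in DMSO; nonlytic luminescence tracked viability during 40 h treatment.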

[2] = A CellTox Green Cytotoxicity Assay to monitor cytotoxicity in HEK293 cells - 40 hour (AID 1224871); note: nearly all actives have a fitted effect of over 45% in size; note: potency is the fitted concentration of half-maximal effect
How it was run: (§2)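 Real-time, in one plate: 600 HEK293 cells/well with dead-cell DNA dye, pinned compound after 5 h, 37 C incubation over 40 h; viable cells give no appreciable fluorescence.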

[3] = qHTS RealTime-Glo MT Cell Viability Assay in HEK293 cells - 16 hour (AID 1224872); note: top concentration of the series differs between compounds; nearly all actives have a fitted effect of over 50% in size
How it was run: (§3)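 Viability tracked continuously by luminescence as live cells reduce a prosubstrate for NanoLuc; HEK293 cells preincubated 5 h, compound-treated at 37 C, and read at 0, 8, 16, 24, 32 and 40 h.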

[4] = qHTS RealTime-Glo MT Cell Viability Assay in HepG2 cells - 8 hour (AID 1224873); note: nearly all actives have a fitted effect of over 55% in size
How it was run: as §1

[5] = qHTS RealTime-Glo MT Cell Viability Assay in HEK293 cells - 40 hour (AID 1224874); conditions: RealTime-Glo luminescence; max response: stronger effect = lower value; note: nearly all actives have a fitted effect of over 50% in size
How it was run: (§4)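 Kinetic, non-lysing viability readout. Seed HEK293 (600/well) with reagent, incubate 5 h at 37 C/5% CO2, pin 23 nL compound in DMSO, incubate at 37 C, read luminescence at 0, 8, 16, 24, 32, 40 h.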

[6] = A CellTox Green Cytotoxicity Assay to monitor cytotoxicity in HEK293 cells - 24 hour (AID 1224875); note: nearly all actives have a fitted effect of over 45% in size; note: potency is the fitted concentration of half-maximal effect
How it was run: as §2

[7] = A CellTox Green Cytotoxicity Assay to monitor cytotoxicity in HepG2 cells - 16 hour (AID 1224876); note: nearly all actives have a fitted effect of over 45% in size
How it was run: (§5)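 Cytotoxicity was tracked as dead-cell DNA fluorescence in HepG2 cells treated with test compounds at 37 C; each time-point value comes from one kinetic series spanning 0, 8, 16, 24, 32 and 40 h.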

[8] = qHTS RealTime-Glo MT Cell Viability Assay in HepG2 cells - 32 hour (AID 1224877); note: nearly all actives have a fitted effect of over 55% in size
How it was run: (§6)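 Viability was tracked continuously by NanoLuc luminescence from prosubstrate reduced by living HepG2 cells, at successive time points over 40 h of compound exposure. Cells with reagent were preincubated 5 h at 37 °C before compound addition.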

[9] = A CellTox Green Cytotoxicity Assay to monitor cytotoxicity in HepG2 cells - 24 hour (AID 1224878); note: nearly all actives have a fitted effect of over 45% in size
How it was run: as §5

[10] = A CellTox Green Cytotoxicity Assay to monitor cytotoxicity in HepG2 cells - 40 hour (AID 1224879); note: nearly all actives have a fitted effect of over 40% in size
How it was run: as §5

[11] = qHTS RealTime-Glo MT Cell Viability Assay in HEK293 cells - 0 hour (AID 1224880)
How it was run: as §4

[12] = A CellTox Green Cytotoxicity Assay to monitor cytotoxicity in HEK293 cells - 32 hour (AID 1224881); note: nearly all actives have a fitted effect of over 40% in size; note: potency is the fitted concentration of half-maximal effect
How it was run: as §2

[13] = A CellTox Green Cytotoxicity Assay to monitor cytotoxicity in HepG2 cells - 0 hour (AID 1224882); note: nearly all actives have a fitted effect of over 35% in size
How it was run: as §5

[14] = A CellTox Green Cytotoxicity Assay to monitor cytotoxicity in HepG2 cells - 32 hour (AID 1224883); note: nearly all actives have a fitted effect of over 50% in size
How it was run: as §5

[15] = A CellTox Green Cytotoxicity Assay to monitor cytotoxicity in HEK293 cells - 8 hour (AID 1224884); note: nearly all actives have a fitted effect of over 35% in size
How it was run: as §2

[16] = qHTS RealTime-Glo MT Cell Viability Assay in HepG2 cells - 16 hour (AID 1224885); note: nearly all actives have a fitted effect of over 50% in size
How it was run: as §6

[17] = qHTS RealTime-Glo MT Cell Viability Assay in HEK293 cells - 24 hour (AID 1224886)
How it was run: as §3

[18] = qHTS RealTime-Glo MT Cell Viability Assay in HEK293 cells - 8 hour (AID 1224887)
How it was run: as §4

[19] = A CellTox Green Cytotoxicity Assay to monitor cytotoxicity in HEK293 cells - 16 hour (AID 1224888); note: nearly all actives have a fitted effect of over 35% in size
How it was run: as §2

[20] = qHTS RealTime-Glo MT Cell Viability Assay in HepG2 cells - 0 hour (AID 1224889); note: nearly all actives have a fitted effect of over 50% in size
How it was run: as §6

| SMILES | Potency [1] | Potency [2] | Potency [3] | Potency [4] | max response [5] | Potency [6] | Potency [7] | Potency [8] | Potency [9] | Potency [10] | Potency [11] | Potency [12] | Potency [13] | Potency [14] | Potency [15] | Potency [16] | Potency [17] | Potency [18] | Potency [19] | Potency [20] |
| --- | --- | --- | --- | --- | --- | --- | --- | --- | --- | --- | --- | --- | --- | --- | --- | --- | --- | --- | --- | --- |
| CCC=CC#N | inactive | inactive | inactive | inactive | 10.8% | inactive | inactive | inactive | inactive | inactive | inactive | inactive | inactive | inactive | inactive | inactive | inactive | inactive | inactive | inactive |
| O=c1[nH]ncc2ccccc12 | inactive | inactive | inactive | inactive | 6.19% | inactive | inactive | inactive |  | inactive | inactive | inactive | inactive | inactive | inactive |  | inactive | inactive | inactive | inactive |
| C[C@]1(Cn2ccnn2)[C@H](C(=O)O)N2C(=O)C[C@H]2S1(=O)=O | inactive | inactive | inactive | inactive | 2.48% | inactive | inactive | inactive | inactive | inactive | inactive | inactive | inactive | inactive | inactive | inactive | inactive | inactive | inactive | inactive |
| Cc1ccc(Cl)c(Nc2ccccc2C(=O)O)c1Cl | inactive | inactive | inactive | inactive | -3% | inactive | inactive | inactive | inactive | inactive | inactive | inactive | inactive | inactive | inactive | inactive | inactive | inactive | inactive | inactive |
| C1C[C@@H]2[C@H]3CC[C@H](C3)[C@@H]2C1 | inactive | inactive | inactive | inactive | -10.1% | inactive | inactive | inactive | inactive | inactive | inactive | inactive | inactive | inactive | inactive | inactive | inactive | inactive |  | inactive |
| O=C1NCCN1CCO | inactive | inactive | inactive | inactive | 15.9% | inactive | inactive | inactive | inactive | inactive | inactive | inactive | inactive | inactive | inactive | inactive | inactive | inactive | inactive | inactive |
| Cc1ccccc1S | inactive | inactive | inactive | inactive | -6.46% | inactive | inactive | inactive | inactive | inactive | inactive | inactive | inactive | inactive | inactive | inactive |  | inactive | inactive | inactive |
| Cc1[nH]cnc1CN1CCc2c(c3ccccc3n2C)C1=O | inactive | inactive | inactive | inactive | -24.4% | inactive | inactive | inactive | inactive | inactive | inactive | inactive | inactive | inactive | inactive | inactive | inactive | inactive | inactive | inactive |
| C[C@H]1c2cccc(O)c2C(O)=C2C(=O)[C@]3(O)C(O)=C(C(N)=O)C(=O)[C@@H](N(C)C)[C@@H]3[C@@H](O)[C@@H]21 | inactive | inactive | inactive | inactive | 0.751% | inactive | inactive | inactive |  | inactive | inactive | inactive | inactive | inactive | inactive | inactive | inactive | inactive |  | inactive |
| C=C1CCC2CC1C2(C)C (stereo not given) | inactive | inactive | inactive | inactive | 0.0757% | inactive | inactive | inactive | inactive | inactive | inactive | inactive | inactive | inactive |  | inactive |  | inactive | inactive | inactive |
| Cc1c(C)c2c(c(C)c1OC(=O)CCC(=O)OCCO)CC[C@@](C)(CCC[C@H](C)CCC[C@H](C)CCCC(C)C)O2 | inactive | inactive | inactive | inactive | -18.9% | inactive | inactive | inactive | inactive | inactive | inactive | inactive | inactive | inactive | inactive | inactive | inactive | inactive | inactive | inactive |
| COc1cc(C(=O)NCCCCCC(=O)O)cc(OC)c1OC | inactive | inactive | inactive | inactive | 1.12% | inactive | inactive | inactive | inactive | inactive | inactive | inactive | inactive | inactive | inactive | inactive | inactive | inactive |  | inactive |
| CC/C=C1/OC(=O)c2ccccc21 | inactive | inactive | inactive | inactive | -7.38% | inactive | inactive | inactive | inactive | inactive | inactive | inactive | inactive | inactive | inactive | inactive | inactive | inactive | inactive | inactive |
| C=C(C)C(=O)OCCCCCCCCCCCCC | inactive | inactive | inactive | inactive | 4.36% | inactive | inactive | inactive | inactive | inactive | inactive | inactive |  | inactive | inactive | inactive |  | inactive | inactive | inactive |
| CCC(OCCCOC)OC(C)=O (stereo not given) | inactive | inactive | inactive | inactive | 3.03% | inactive | inactive | inactive |  | inactive | inactive | inactive | inactive | inactive | inactive | inactive | inactive | inactive | inactive | inactive |
| O=C(O)CCCCCCCCCCCBr | inactive | inactive | inactive | inactive | -7.89% | inactive | inactive | inactive | inactive | inactive | inactive | inactive | inactive | inactive | inactive |  | inactive | inactive | inactive | inactive |
| CO/N=C(/C(=O)N[C@@H]1C(=O)N2C(C(=O)O)=C(COC(N)=O)CS[C@H]12)c1ccco1 | inactive | inactive | inactive | inactive | 10.8% | inactive | inactive | inactive | inactive | inactive | inactive | inactive | inactive | inactive | inactive | inactive | inactive | inactive | inactive | inactive |
| O=C1NC(=O)c2cc([N+](=O)[O-])ccc21 | inactive | inactive | inactive | inactive | 2.79% | inactive | inactive | inactive | inactive | inactive | inactive | inactive |  | inactive | inactive | inactive | inactive | inactive | inactive | inactive |
| C=CCc1ccccc1OCC(O)CNC(C)C (stereo not given) | inactive | inactive | inactive | inactive | -5.29% | inactive | inactive | inactive | inactive | inactive | inactive | inactive | inactive | inactive | inactive | inactive |  | inactive | inactive | inactive |
| CCN(CC)CCNC(=O)COc1ccc(OC)cc1 | inactive | inactive | inactive | inactive | 13.7% | inactive | inactive | inactive | inactive | inactive | inactive | inactive | inactive | inactive | inactive | inactive | inactive | inactive |  | inactive |
| CCOc1cccc(-n2cc(C(=O)N3CCN(c4cc(C(=O)O)c5ccccc5c4)CC3)nc2-c2ccc(C)cc2)c1 | inactive | inactive | inactive | inactive | 7.68% | inactive | inactive | inactive | inactive | inactive |  | inactive | inactive | inactive | inactive | inactive | inactive |  | inactive | inactive |
| O=C(Cn1ccnc1[N+](=O)[O-])NCCO | inactive | inactive | inactive | inactive | 4.23% | inactive | inactive | inactive | inactive | inactive | inactive | inactive | inactive | inactive |  |  | inactive | inactive | inactive | inactive |
| O=C1CCCCCCCCCCOCCCCO1 | inactive | 49 µM (active) | inactive | inactive | -14.4% | 49 µM (active) | inactive | inactive | inactive | inactive | inactive | 49 µM (active) | inactive | inactive | inactive | inactive | inactive | inactive | inactive | inactive |
| C=CC(C)(CCC=C(C)C)OC(=O)CC(C)C (stereo not given) | inactive | inactive | inactive | inactive | 7.92% | inactive | inactive | inactive | inactive | inactive | inactive | inactive | inactive | inactive | inactive | inactive |  | inactive |  | inactive |
| CO[C@]1(NC(=O)CSC(F)F)C(=O)N2C(C(=O)O)=C(CSc3nnnn3CCO)CO[C@H]21 | inactive | inactive | inactive | inactive | 21.2% | inactive | inactive | inactive | inactive | inactive | inactive | inactive | inactive | inactive | inactive | inactive |  | inactive | inactive | inactive |
| CC(C)C=O | inactive | inactive | inactive | inactive | 0.0745% | inactive | inactive | inactive | inactive | inactive | inactive | inactive | inactive | inactive | inactive | inactive | inactive | inactive | inactive | inactive |
| O=C(O)CCc1nc(-c2ccccc2)c(-c2ccccc2)o1 | inactive | inactive | inactive | inactive | 0.935% | inactive | inactive | inactive | inactive | inactive | inactive | inactive |  | inactive | inactive | inactive |  | inactive | inactive | inactive |
| c1ccc2c(c1)CCc1ccccc1N2 | inactive | 49.2 µM (active) | inactive | inactive | -22.1% and -5.28% | inactive | inactive | inactive | inactive | inactive | inactive | 49.2 µM (active) | inactive | inactive | inactive | inactive | inactive | inactive | inactive | inactive |

From PubChem BioAssay (Tox21)
